# Values without a mark were called inactive.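 Rule for the calls: active = inhibition of plasma PAF acetylhydrolase at a set limit or more at 0.1 µM, with tenfold selectivity over all off-targets; inactive = inhibition below the limit or weaker selectivity.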
# Assay: pPAFAH inhibition and serine hydrolase selectivity, late-stage follow-up, selectivity assay for pPAFAH inhibitor project, biochemical, gel-based, FP-Rh fluorescence, mouse, HTS hit compounds (AID 588773)
# Conditions: gel-based competitive ABPP, proteome, MW 30 kDa protein, at 10 µM, stronger effect = higher value
row,SMILES,inhibition [%]
1,CN(C)C(=O)Oc1noc2cc(Cl)ccc12,14
2,O=C(Oc1ccc([N+](=O)[O-])cc1)N1CCC(N2CCCCC2)CC1,27

# From PubChem BioAssay AID588773 (The Scripps Research Institute Molecular Screening Center, 2011)
